Here are results for 7 compounds from PubChem BioAssay (Tox21).

Where “and” joins values, the source holds several entries; their conditions need not be identical. Identical values can stand only once. Records with an inconclusive call do not appear. Some compounds were tested as several samples or in several runs, with calls that do not always agree. Calls of active or inactive are those of the source. Unless noted, calls follow the shape of the dose curve; as a rule, active = well fitted curve in the direction sought with a large enough effect in the repeat runs; inconclusive = weak or mixed curves; inactive = no such curve, though single readings can be large; an effect the other way counts as inactive or inconclusive.

Assay [1] is described as follows: qHTS assay to test for compound auto fluorescence at 535 nm (green) in HEK293 cells (AID 720680). Also: % is scaled to controls: 0 for no effect and ±100 for the full control effect. On the technique in general: qHTS replaces the single test concentration by a dilution series.
Assay [2] can be described thus: qHTS assay to test for compound auto fluorescence at 460 nm (blue) in HEK293 cell free culture (AID 720681). Also: % is scaled to controls: 0 for no effect and ±100 for the full control effect. The method, boiled down:
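Blue fluorescence (Ex 405/Em 460 nm, triamterene-equivalent) was read immediately after pin transfer of compound or DMSO into medium (DMEM, 10% FBS) without cells.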

Assay [3] is described as follows: qHTS assay to test for compound auto fluorescence at 590 nm (red) in HEK293 cell free culture (AID 720683). Also: % is scaled to controls: 0 for no effect and ±100 for the full control effect. The method, boiled down:
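Red-channel autofluorescence of compounds in culture medium (DMEM, 10% FBS), no cells, measured at 540/590 nm. Rose Bengal sodium is the reference fluorophore for equivalence.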

The nature of assay [4]: qHTS assay to test for compound auto fluorescence at 590 nm (red) in HepG2 cell free culture (AID 720684). Also: % is scaled to controls: 0 for no effect and ±100 for the full control effect. The method, boiled down: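 No cells present: MEM + 10% FBS only. Compound pinned in, red label read (540/590 nm). Activity = fluorescence equivalent to Rose Bengal sodium.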
Assay [5] is described as follows: qHTS assay to test for compound auto fluorescence at 460 nm (blue) in HepG2 cell free culture (AID 720685). Also: % is scaled to controls: 0 for no effect and ±100 for the full control effect. Summed up:
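Cell-free plates of MEM plus 10% FBS received 23 nL compound or DMSO vehicle; blue-channel (405/460 nm) intensity scored against triamterene as reference fluorophore.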

Assay [6] is described as follows: qHTS assay to test for compound auto fluorescence at 535 nm (green) in HepG2 cell free culture (AID 720686). Also: % is scaled to controls: 0 for no effect and ±100 for the full control effect.
The nature of assay [7]: qHTS assay for identifying genotoxic compounds that show differential cytotoxicity against isogenic chicken DT40 cell lines with known DNA damage response pathways - wild type cell line (AID 743012). Also: nearly all actives have a fitted effect of over 60% in size. Also: potency is read from the fitted curve at half-maximal effect. The method, boiled down: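 CellTiter-Glo luminescence readout of viability in wild type DT40 cells after 40 h compound exposure at 37 C/5% CO2; 300 cells/well; reagent incubated 30 min at room temperature before reading.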

A short description of assay [8]: qHTS assay for identifying genotoxic compounds that show differential cytotoxicity against isogenic chicken DT40 cell lines with known DNA damage response pathways - Rev3 mutant cell line (AID 743014). Also: nearly all actives have a fitted effect of over 55% in size. Also: potency is read from the fitted curve at half-maximal effect.
Assay [9] can be described thus: qHTS assay for identifying genotoxic compounds that show differential cytotoxicity against isogenic chicken DT40 cell lines with known DNA damage response pathways - Rad54/Ku70 mutant cell line (AID 743015). Also: nearly all actives have a fitted effect of over 60% in size. Also: potency is read from the fitted curve at half-maximal effect.
Assay [10] is described as follows: qHTS assay to identify small molecule antagonists of the androgen receptor (AR) signaling pathway - cell viability counter screen (AID 743033; also: nearly all actives have a fitted effect of over 45% in size; also: potency is read from the fitted curve at half-maximal effect).
Assay [11] concerns the target Androgen receptor (Homo sapiens) (UniProt P10275). Description: qHTS assay to identify small molecule antagonists of the androgen receptor (AR) signaling pathway (AID 743035; active = well fitted inhibition curve with a large enough effect in the signal ratio in the repeat runs, not every such curve was filed as active; the % refers to the signal ratio; also: potency is read from the fitted curve at half-maximal effect). Summed up: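 AR-bla HEK293 reporter cells; 4 h settle at 37C/5% CO2; compound + R1881 agonist, 16 h at 37C; LiveBLAzer B/G FRET substrate 2 h RT; fluorescence intensity read. qHTS format.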
For assay [12] the target is unchanged. Description: qHTS assay to identify small molecule agonists of the androgen receptor (AR) signaling pathway (AID 743036; active = well fitted activation curve with a large enough effect in the signal ratio in the repeat runs, with a control signal flat, not every such curve was filed as active; the % refers to the signal ratio; also: % is scaled to controls: 0 for no effect and ±100 for the full control effect). The method, boiled down:
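Quantitative HTS of the Tox21 10K library in HEK293 cells bearing a stably integrated UAS-controlled beta-lactamase reporter. Compound exposure lasted 16 h at 37C. Reporter activity was detected by FRET substrate fluorescence after 2 h at room temperature.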

Assay [13] in a line: qHTS assay to identify small molecule antagonists of the androgen receptor (AR) signaling pathway using the MDA cell line - cell viability counter screen (AID 743041; also: nearly all actives have a fitted effect of over 45% in size; also: potency is read from the fitted curve at half-maximal effect). The method, boiled down: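 Using the breast carcinoma line MDA-kb2 AR-luc, test chemicals were co-incubated with R1881 for 16 h; CellTiter-Fluor reagent, added at 15.5 h, provided a fluorescence measure of live cells.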

In assay [14] the target is Androgen receptor (Homo sapiens) (UniProt P10275). Description: qHTS assay to identify small molecule antagonists of the androgen receptor (AR) signaling pathway using the MDA cell line (AID 743042; also: nearly all actives have a fitted effect of over 55% in size; also: potency is read from the fitted curve at half-maximal effect). Summed up:
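Antagonist mode: compounds plus R1881 agonist added to MDA-kb2 AR-luc cells, incubated 16 h at 37C. Luciferase reporter luminescence quantified, with multiplexed CellTiter-Fluor readout for cell viability.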

The nature of assay [15]: qHTS assay to identify small molecule antagonists of the thyroid receptor (TR) signaling pathway - cell viability counter screen (AID 743064). Also: potency is read from the fitted curve at half-maximal effect; nearly all actives have a fitted effect of over 50% in size. Summed up:
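Rat GH3 pituitary tumor cells stably expressing two TR response elements driving luciferase were plated, rested 4 h, then dosed with library compounds and T3 (1 nM final). After 23.5 h at 37 °C, CellTiter-Fluor was added for 30 min and fluorescence recorded.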

The nature of assay [16]: qHTS assay to test for compound auto fluorescence at 460 nm (blue) in HepG2 cells (AID 720687). Also: % is scaled to controls: 0 for no effect and ±100 for the full control effect. The method, boiled down: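 Blue-channel autofluorescence (Ex/Em 405/460 nm, triamterene-equivalent) was measured after 1 hr compound exposure at 37 C, 5% CO2. Cells were HepG2, plated overnight at 37 C in MEM plus 10% FBS.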
Assay [17] addresses Glucocorticoid receptor (Homo sapiens) (UniProt P04150). Description: qHTS assay to identify small molecule agonists of the glucocorticoid receptor (GR) signaling pathway (AID 720691; active = well fitted activation curve with a large enough effect in the signal ratio in the repeat runs, not every such curve was filed as active; the % refers to the signal ratio; also: % is scaled to controls: 0 for no effect and ±100 for the full control effect). The method, boiled down: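 HeLa GR-bla reporter line; cells pre-incubated 4 h, compound in DMSO 18 h at 37 C; LiveBLAzer B/G FRET substrate 2 h RT; fluorescence intensity read-out.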
Assay [18] is described as follows: qHTS assay to identify small molecule antagonists of the glucocorticoid receptor (GR) signaling pathway - cell viability counter screen (AID 720693). Also: nearly all actives have a fitted effect of over 55% in size. Also: potency is read from the fitted curve at half-maximal effect.
In assay [19] the target is Glucocorticoid receptor (Homo sapiens) (UniProt P04150). Description: qHTS assay to identify small molecule antagonists of the glucocorticoid receptor (GR) signaling pathway (AID 720692; active = well fitted inhibition curve with a large enough effect in the signal ratio in the repeat runs, not every such curve was filed as active; the % refers to the signal ratio; also: potency is read from the fitted curve at half-maximal effect). Summed up: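 Read-out: beta-lactamase FRET substrate fluorescence, 2 h at room temperature, in HeLa cells stably carrying a GRE-driven bla reporter. Compounds were co-incubated with 5 nM dexamethasone agonist (final) for 18 h at 37 C.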
Glucocorticoid receptor (Homo sapiens), sequence (P04150 whole entry, looked up): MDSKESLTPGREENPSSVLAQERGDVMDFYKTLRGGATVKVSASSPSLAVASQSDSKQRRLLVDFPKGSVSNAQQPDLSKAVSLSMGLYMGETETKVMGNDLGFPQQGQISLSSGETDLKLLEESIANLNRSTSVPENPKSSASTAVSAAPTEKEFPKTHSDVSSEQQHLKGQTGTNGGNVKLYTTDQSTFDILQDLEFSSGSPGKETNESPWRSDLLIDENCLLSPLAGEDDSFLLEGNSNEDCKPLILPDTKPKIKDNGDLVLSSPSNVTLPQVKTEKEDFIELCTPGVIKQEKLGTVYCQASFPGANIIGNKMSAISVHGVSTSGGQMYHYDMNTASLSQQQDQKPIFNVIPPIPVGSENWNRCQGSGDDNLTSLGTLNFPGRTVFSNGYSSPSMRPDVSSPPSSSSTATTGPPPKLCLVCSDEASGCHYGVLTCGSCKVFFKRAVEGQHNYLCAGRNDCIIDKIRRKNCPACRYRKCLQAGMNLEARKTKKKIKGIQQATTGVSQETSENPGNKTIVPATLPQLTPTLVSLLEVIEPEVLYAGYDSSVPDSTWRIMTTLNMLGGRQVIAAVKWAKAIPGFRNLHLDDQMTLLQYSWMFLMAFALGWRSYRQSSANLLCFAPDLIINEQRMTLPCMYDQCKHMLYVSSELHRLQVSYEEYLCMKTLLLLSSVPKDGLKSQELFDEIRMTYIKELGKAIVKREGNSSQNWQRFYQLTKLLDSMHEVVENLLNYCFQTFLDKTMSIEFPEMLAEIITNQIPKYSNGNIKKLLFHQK

Androgen receptor (Homo sapiens), sequence (P10275 whole entry, looked up): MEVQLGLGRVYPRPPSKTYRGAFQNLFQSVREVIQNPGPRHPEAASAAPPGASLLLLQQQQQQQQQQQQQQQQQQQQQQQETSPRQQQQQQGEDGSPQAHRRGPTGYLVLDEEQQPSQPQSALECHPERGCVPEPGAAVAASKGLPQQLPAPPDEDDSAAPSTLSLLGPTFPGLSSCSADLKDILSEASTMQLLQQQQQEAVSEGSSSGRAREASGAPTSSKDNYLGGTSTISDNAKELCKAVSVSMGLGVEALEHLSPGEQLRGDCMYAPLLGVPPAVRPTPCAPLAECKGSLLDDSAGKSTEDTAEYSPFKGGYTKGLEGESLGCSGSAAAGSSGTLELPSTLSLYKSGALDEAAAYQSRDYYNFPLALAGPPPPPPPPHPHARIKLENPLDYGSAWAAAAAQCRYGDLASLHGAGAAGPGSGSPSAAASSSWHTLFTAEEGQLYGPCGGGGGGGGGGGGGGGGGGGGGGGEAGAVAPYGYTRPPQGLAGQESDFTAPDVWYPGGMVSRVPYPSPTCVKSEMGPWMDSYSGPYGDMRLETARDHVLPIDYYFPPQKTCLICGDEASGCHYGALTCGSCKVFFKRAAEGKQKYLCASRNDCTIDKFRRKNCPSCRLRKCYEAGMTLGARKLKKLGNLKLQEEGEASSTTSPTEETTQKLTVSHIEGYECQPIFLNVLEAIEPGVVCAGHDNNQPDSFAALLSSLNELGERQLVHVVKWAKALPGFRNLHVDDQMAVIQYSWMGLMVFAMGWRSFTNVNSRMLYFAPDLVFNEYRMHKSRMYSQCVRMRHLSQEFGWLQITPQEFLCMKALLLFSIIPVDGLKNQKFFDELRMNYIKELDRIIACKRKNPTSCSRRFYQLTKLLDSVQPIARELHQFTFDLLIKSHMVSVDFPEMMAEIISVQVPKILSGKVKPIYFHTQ

`Cc1ccc(-c2cc(C(F)(F)F)nn2-c2ccc(S(N)(=O)=O)cc2)cc1`: the Potency result in assay [1], in [2], in assay [5], in assay [6], in assay [12] and in [13] was “inactive” throughout. Besides, the compound was classed as inactive in assay [3] and in assay [4]. For the same compound, the Potency was 23.7 µM (active) and 27.3 µM (active) in [7]; 21.1 µM (active) and 54.3 µM (active) and 24.3 µM (active) in assay [8]; 29.8 µM (active) and 54.3 µM (active) and 24.3 µM (active) in assay [9]; 34.5 µM (active) and 43.6 µM (active) in assay [10]; 23.9 µM (active) in assay [11]; “inactive and 60.9 µM (active) and 68.6 µM (active)” in assay [14]. The Potency in assay [15] was 26.6 µM (active) and 48.4 µM (active).

Take `CC(C(O)c1ccc(O)cc1)N1CCC(Cc2ccccc2)CC1` (stereo not drawn): the Potency result in [1], in assay [2], in assay [5], in assay [16], in assay [17] and in [18] was “inactive” throughout. Besides, the Potency entry in [10] is “inactive”. Also, the call in [3] and in [4] was inactive. Besides, the Potency in assay [7] was 2.11 µM (active); in assay [9], 668 nM (active); in assay [15] it was 21.1 µM (active).

Take `c1cc(C(c2ccc(OCC3CO3)cc2)C(c2ccc(OCC3CO3)cc2)c2ccc(OCC3CO3)cc2)ccc1OCC1CO1` (stereo not drawn): the Potency result in assay [1], in assay [2], in assay [5], in assay [17], in assay [19] and in assay [18] was “inactive” in each case. Moreover, the Potency result in assay [10] and in assay [13] was “inactive” in each case. In addition, the result in assay [3] and in assay [4] was inactive. In addition, the Potency in assay [7] is 20.1 µM (active) and 3.43 µM (active); in assay [8], 357 nM (active) and 385 nM (active); in assay [9] it was 6.34 µM (active) and 3.06 µM (active); in assay [15], 48.5 µM (active).

For the compound `CC1COc2c(N3CCN(C)CC3)c(F)cc3c(=O)c(C(=O)O)cn1c23` (stereo not drawn), the Potency entry in assay [1], in [2], in [5], in assay [6], in assay [18] and in assay [7] was “inactive” each time. Further, the Potency entry in assay [8], in assay [9] and in assay [10] was “inactive” throughout. For the same compound, the outcome in assay [3] and in assay [4] was inactive.

Turning to `Nc1ccc(O)cc1`, the Potency entry in assay [1], in assay [2], in [5], in [6], in assay [10] and in assay [12] was “inactive” throughout. Besides, the call in [3] and in assay [4] was inactive. Also, the Potency in assay [19] was 49 µM (active); in assay [18], 15.1 µM (active) and 25.5 µM (active); in assay [14], 5.96 µM (active) and 12.2 µM (active) and 25.3 µM (active); in assay [15] it was 8.41 µM (active) and 17.2 µM (active) and 14.2 µM (active).

Consider `N[C@@H]1CONC1=O`, for which the Potency entry in [1], in assay [2], in [5], in assay [6], in [16] and in assay [17] was “inactive” each time. Moreover, the Potency entry in [7], in assay [8], in assay [9], in assay [10] and in [13] was “inactive” throughout. Also, the compound was classed as inactive in assay [3] and in [4].

In the case of `Oc1c(Cl)cc(Cl)cc1Sc1cc(Cl)cc(Cl)c1O`, the Potency result in assay [1], in assay [2], in assay [5] and in assay [16] was “inactive” each time. Moreover, the call in assay [3] and in assay [4] was inactive. The Potency is 19.5 µM (active) and 28 µM (active) and 21.9 µM (active) in assay [18]; 11.9 µM (active) and 27.4 µM (active) and 17.2 µM (active) in assay [7]; 17.3 µM (active) [middle of 4 runs] in [9]; 6.18 µM (active) and 8.85 µM (active) and 6.16 µM (active) in assay [10]; 55.4 µM (active) in assay [13].
